# Experiments:
# Experiment in all cases: DAPPL (digital affinity profiling via proximity ligation, sequencing); 10 mM Tris-HCl pH 7.5, 50 mM NaCl, 1 mM DTT, 4% glycerol, room temperature, 30 min; GST-TFs on glutathione beads, 16-mer random dsDNA library, 0.1% formaldehyde crosslink after washing; high values mean tight binding
# [1] = target: T1, FEV (Homo sapiens, UniProt Q99581 1-238); settings: protein: recombinant; tags: N-terminal GST; dsDNA, one strand shown
# T1 sequence: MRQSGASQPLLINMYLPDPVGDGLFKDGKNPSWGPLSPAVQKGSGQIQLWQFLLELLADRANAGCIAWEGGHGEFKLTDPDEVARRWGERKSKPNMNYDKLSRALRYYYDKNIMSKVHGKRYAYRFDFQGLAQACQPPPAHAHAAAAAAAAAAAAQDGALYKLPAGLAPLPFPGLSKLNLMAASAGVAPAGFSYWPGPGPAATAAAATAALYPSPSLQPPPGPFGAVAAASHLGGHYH
# Method in brief: (§1)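 Binding signal is defined as a hexamer's read frequency for one factor over its frequency for the tag-only sample. To obtain reads, GST-fused human transcription factors were expressed in yeast, captured on glutathione beads, barcoded with DNA and pooled with that sample. Pools met 200 nmole of a 16-mer random double-stranded DNA library in Tris/NaCl/DTT/glycerol buffer for 30 min at room temperature before washing, 0.1% formaldehyde crosslinking, proximity ligation (BsaI/T4 ligase, 1 h, 37 °C), PCR and Illumina NextSeq500 sequencing.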
# [2] = target: ETV5 (Homo sapiens, UniProt P41161 1-510); settings: protein: recombinant; tags: N-terminal GST; dsDNA, one strand shown
# Method in brief: as §1
# [3] = target: HSF1 (Homo sapiens, UniProt Q00613 1-529); settings: protein: recombinant; tags: N-terminal GST; chain copies: 3; dsDNA, one strand shown
# Method in brief: as §1
# [4] = target: T2, SPIC (Homo sapiens, UniProt Q8N5J4 1-248); settings: protein: recombinant; tags: N-terminal GST; dsDNA, one strand shown
# T2 sequence: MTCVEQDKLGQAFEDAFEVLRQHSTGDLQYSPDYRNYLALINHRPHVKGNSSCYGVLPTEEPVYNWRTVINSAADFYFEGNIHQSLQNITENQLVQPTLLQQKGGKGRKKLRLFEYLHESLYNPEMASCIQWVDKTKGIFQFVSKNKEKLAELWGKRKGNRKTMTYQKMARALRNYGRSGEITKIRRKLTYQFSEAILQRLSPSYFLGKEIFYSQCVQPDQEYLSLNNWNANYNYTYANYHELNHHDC
# Method in brief: as §1
# [5] = target: ELF4 (Homo sapiens, UniProt Q99607 1-663); settings: protein: recombinant; tags: N-terminal GST; dsDNA, one strand shown
# Method in brief: as §1
# [6] = target: T3, ELK4 (Homo sapiens, UniProt P28324-2 1-405); settings: protein: recombinant; tags: N-terminal GST; dsDNA, one strand shown
# T3 sequence: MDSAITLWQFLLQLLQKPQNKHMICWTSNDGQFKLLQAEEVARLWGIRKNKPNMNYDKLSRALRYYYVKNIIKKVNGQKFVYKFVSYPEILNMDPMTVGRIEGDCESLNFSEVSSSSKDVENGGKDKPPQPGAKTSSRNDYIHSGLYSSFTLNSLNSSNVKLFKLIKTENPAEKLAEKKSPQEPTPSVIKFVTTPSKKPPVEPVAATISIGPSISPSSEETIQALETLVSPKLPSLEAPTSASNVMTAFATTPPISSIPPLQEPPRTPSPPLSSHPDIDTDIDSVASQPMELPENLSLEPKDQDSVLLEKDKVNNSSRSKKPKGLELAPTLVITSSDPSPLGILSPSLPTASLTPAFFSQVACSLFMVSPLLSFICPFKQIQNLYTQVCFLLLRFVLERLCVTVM
# Method in brief: as §1
# [7] = target: T4, ETV2 (Homo sapiens, UniProt O00321 1-342); settings: protein: recombinant; tags: N-terminal GST; dsDNA, one strand shown
# T4 sequence: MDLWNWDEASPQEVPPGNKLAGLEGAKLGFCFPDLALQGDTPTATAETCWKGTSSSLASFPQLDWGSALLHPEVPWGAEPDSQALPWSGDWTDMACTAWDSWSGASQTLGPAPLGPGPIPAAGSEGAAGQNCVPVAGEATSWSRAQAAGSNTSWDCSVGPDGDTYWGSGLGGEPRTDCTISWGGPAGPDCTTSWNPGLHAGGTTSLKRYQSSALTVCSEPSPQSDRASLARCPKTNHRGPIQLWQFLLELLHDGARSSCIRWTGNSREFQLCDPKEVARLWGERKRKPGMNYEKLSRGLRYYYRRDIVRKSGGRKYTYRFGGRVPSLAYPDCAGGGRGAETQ
# Method in brief: as §1
# [8] = target: T5, ELF3 (Homo sapiens, UniProt P78545 1-371); settings: protein: recombinant; tags: N-terminal GST; dsDNA, one strand shown
# T5 sequence: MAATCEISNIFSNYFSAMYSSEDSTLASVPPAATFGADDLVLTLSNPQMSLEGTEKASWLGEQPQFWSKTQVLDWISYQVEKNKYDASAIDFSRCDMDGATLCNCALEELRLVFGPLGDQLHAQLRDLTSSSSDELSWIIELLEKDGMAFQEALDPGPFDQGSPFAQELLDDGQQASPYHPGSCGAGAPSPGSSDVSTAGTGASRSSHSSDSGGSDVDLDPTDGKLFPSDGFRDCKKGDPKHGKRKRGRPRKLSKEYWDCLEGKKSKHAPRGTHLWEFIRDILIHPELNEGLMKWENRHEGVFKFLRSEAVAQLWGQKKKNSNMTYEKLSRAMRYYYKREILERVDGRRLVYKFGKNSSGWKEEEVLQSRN
# Method in brief: as §1
# [9] = target: CRX (Homo sapiens, UniProt O43186 1-299); settings: protein: recombinant; tags: N-terminal GST; dsDNA, one strand shown
# Method in brief: as §1
# [10] = target: ETV1 (Homo sapiens, UniProt P50549 1-477); settings: protein: recombinant; tags: N-terminal GST; dsDNA, one strand shown
# Method in brief: as §1
# [11] = target: T6, ERF (Homo sapiens, UniProt P50548 1-548); settings: protein: recombinant; tags: N-terminal GST; dsDNA, one strand shown
# T6 sequence: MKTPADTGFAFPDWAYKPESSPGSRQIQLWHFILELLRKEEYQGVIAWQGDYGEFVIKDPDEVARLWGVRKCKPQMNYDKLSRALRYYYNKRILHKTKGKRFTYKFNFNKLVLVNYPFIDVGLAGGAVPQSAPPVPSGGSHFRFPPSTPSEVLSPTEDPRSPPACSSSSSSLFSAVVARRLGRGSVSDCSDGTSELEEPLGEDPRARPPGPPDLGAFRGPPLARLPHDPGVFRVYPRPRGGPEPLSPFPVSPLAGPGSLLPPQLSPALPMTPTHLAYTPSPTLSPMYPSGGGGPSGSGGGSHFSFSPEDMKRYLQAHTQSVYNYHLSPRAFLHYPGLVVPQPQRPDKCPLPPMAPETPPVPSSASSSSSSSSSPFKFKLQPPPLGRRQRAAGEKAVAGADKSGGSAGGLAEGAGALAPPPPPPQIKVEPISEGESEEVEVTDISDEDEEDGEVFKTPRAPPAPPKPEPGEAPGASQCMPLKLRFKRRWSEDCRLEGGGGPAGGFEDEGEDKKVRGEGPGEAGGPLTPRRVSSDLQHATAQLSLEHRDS
# Method in brief: as §1
# [12] = target: T7, ETV3L (Homo sapiens, UniProt Q6ZN32 1-361); settings: protein: recombinant; tags: N-terminal GST; dsDNA, one strand shown
# T7 sequence: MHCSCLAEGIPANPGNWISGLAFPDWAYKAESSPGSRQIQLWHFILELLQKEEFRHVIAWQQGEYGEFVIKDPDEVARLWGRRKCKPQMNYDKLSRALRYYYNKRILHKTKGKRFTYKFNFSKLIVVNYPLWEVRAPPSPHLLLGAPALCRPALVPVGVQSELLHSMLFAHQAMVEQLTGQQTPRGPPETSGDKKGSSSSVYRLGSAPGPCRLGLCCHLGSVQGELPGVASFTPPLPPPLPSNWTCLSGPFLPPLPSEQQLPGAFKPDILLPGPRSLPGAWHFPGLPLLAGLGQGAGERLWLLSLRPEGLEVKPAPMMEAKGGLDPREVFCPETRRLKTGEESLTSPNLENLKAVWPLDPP
# Method in brief: as §1
# [13] = target: T8, ETS2 (Homo sapiens, UniProt P15036 1-469); settings: protein: recombinant; tags: N-terminal GST; dsDNA, one strand shown
# T8 sequence: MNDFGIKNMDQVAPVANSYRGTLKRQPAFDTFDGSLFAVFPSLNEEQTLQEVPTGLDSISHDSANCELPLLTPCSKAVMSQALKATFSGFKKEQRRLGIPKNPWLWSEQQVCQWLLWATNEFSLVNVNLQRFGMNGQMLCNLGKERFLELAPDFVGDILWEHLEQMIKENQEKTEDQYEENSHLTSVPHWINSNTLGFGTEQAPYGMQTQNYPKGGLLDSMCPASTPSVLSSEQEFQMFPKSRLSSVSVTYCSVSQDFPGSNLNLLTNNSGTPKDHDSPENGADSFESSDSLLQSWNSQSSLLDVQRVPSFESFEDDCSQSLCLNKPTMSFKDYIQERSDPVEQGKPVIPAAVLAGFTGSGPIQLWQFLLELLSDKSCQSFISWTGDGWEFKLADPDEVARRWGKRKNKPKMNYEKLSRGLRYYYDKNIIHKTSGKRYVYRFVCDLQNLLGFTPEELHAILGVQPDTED
# Method in brief: as §1
# [14] = target: T9, SPDEF (Homo sapiens, UniProt O95238 1-335); settings: protein: recombinant; tags: N-terminal GST; dsDNA, one strand shown
# T9 sequence: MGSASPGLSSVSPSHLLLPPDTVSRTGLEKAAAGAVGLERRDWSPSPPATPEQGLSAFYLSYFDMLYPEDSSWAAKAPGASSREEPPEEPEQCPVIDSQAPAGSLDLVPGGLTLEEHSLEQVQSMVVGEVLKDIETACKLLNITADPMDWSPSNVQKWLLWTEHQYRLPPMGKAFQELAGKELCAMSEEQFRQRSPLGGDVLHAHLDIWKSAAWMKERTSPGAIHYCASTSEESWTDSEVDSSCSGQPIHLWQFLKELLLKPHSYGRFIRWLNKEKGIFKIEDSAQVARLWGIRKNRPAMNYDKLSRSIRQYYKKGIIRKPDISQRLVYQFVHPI
# Method in brief: as §1
# [15] = target: T10, ETV7 (Homo sapiens, UniProt Q9Y603 1-341); settings: protein: recombinant; tags: N-terminal GST; dsDNA, one strand shown
# T10 sequence: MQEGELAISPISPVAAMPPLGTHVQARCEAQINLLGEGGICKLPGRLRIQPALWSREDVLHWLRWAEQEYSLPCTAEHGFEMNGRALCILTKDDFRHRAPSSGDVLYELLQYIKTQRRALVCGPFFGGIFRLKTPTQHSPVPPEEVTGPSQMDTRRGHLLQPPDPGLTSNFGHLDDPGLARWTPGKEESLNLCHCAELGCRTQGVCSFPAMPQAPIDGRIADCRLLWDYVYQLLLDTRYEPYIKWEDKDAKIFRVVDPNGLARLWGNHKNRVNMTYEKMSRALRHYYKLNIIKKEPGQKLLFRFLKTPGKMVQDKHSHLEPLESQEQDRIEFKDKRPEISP
# Method in brief: as §1
# [16] = target: T11, ELF5 (Homo sapiens, UniProt Q9UKW6-2 1-255); settings: protein: recombinant; tags: N-terminal GST; dsDNA, one strand shown
# T11 sequence: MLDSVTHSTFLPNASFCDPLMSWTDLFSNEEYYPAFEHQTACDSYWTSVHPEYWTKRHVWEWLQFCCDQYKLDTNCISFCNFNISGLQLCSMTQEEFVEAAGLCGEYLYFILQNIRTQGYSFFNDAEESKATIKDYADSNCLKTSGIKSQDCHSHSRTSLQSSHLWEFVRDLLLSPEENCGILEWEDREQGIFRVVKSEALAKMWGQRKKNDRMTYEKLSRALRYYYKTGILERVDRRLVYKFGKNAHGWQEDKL
# Method in brief: as §1
# [17] = target: T12, ETV3 (Homo sapiens, UniProt P41162-2 1-143); settings: protein: recombinant; tags: N-terminal GST; dsDNA, one strand shown
# T12 sequence: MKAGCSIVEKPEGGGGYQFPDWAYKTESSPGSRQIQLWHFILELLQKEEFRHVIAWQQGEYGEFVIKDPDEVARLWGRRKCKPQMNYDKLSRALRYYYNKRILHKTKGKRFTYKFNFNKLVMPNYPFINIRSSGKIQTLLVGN
# Method in brief: as §1
# [18] = target: ETV6 (Homo sapiens, UniProt P41212 1-452); settings: protein: recombinant; tags: N-terminal GST; dsDNA, one strand shown
# Method in brief: as §1
# Chain of HSF1 (Q00613 whole entry): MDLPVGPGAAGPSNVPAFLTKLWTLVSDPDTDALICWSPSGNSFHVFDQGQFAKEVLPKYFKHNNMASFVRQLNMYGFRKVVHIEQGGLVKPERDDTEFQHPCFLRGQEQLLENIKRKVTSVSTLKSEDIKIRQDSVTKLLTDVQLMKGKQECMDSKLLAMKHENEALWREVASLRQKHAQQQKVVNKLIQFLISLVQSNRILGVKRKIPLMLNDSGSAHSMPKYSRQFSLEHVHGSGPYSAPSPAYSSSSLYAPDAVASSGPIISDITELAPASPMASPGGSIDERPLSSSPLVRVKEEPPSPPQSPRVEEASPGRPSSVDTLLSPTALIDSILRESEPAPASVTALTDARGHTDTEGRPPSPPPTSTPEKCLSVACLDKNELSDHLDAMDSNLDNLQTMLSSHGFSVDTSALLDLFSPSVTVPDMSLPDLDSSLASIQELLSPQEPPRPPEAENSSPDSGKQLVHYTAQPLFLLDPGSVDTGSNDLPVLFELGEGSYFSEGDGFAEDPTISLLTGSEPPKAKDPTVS
# Chain of CRX (O43186 whole entry): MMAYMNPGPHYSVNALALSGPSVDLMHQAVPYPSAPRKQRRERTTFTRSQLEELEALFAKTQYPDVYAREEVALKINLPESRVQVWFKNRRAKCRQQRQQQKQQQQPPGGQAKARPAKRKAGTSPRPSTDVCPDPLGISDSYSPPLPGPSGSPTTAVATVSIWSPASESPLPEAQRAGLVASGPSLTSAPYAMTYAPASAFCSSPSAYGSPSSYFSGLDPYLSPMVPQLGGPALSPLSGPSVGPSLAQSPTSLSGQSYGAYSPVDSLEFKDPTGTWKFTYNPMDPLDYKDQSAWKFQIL
# Chain of ELF4 (Q99607 whole entry): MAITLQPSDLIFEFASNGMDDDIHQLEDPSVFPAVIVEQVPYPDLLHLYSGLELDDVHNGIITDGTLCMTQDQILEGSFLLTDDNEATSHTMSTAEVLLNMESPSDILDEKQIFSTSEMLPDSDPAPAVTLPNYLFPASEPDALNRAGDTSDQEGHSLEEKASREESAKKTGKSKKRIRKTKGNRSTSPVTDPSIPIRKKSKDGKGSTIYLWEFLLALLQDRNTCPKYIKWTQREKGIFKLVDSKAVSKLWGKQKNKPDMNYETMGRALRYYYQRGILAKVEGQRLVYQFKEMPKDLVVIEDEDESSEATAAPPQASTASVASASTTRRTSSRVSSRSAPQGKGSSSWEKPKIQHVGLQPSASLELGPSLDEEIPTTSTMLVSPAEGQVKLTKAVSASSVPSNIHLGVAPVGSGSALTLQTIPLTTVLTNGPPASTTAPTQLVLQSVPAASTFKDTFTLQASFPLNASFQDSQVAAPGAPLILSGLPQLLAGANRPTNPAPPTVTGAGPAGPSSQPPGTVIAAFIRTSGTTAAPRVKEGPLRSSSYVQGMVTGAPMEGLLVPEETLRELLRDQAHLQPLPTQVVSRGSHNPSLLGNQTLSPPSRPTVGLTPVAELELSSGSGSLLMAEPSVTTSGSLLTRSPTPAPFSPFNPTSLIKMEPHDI
# Chain of ETV1 (P50549 whole entry): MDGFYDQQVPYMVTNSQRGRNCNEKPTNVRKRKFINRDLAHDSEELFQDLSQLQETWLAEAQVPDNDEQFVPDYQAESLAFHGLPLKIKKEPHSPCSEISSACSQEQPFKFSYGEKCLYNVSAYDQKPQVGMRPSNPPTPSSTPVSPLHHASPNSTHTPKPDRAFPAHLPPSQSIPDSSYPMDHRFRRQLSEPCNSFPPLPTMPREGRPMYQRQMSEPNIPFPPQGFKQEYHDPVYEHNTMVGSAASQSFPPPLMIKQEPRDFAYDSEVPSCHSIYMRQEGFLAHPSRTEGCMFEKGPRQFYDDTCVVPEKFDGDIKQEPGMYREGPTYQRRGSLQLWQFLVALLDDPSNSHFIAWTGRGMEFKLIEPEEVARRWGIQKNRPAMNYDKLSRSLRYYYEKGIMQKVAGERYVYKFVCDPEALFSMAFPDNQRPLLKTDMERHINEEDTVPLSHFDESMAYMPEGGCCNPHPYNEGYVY
# Chain of ETV6 (P41212 whole entry): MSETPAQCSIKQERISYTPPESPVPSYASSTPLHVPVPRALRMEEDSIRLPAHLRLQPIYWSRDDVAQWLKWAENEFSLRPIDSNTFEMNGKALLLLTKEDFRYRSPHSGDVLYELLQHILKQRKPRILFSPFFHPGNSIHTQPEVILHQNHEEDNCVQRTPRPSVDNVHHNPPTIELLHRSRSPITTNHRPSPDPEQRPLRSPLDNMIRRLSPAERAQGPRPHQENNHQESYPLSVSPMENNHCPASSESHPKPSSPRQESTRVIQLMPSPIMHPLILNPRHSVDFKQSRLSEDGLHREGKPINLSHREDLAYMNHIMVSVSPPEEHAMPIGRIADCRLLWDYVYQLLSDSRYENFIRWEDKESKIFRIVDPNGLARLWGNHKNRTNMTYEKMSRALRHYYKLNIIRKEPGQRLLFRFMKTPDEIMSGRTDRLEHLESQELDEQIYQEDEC
# Chain of ETV5 (P41161 whole entry): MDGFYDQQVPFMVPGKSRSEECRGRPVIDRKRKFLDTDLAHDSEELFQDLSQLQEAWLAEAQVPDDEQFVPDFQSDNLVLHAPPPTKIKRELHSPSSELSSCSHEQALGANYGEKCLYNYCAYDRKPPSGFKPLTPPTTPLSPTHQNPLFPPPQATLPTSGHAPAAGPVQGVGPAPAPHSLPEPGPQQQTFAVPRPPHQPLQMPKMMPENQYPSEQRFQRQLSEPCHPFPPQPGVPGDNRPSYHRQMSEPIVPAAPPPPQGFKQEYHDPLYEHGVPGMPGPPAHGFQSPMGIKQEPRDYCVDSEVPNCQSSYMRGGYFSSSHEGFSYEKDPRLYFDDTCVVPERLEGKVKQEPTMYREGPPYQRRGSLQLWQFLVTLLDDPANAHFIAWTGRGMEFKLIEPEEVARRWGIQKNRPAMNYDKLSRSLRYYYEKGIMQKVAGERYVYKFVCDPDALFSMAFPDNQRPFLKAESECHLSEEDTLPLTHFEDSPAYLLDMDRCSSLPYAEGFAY
sequence,measurement,setting,value
CTACCC,binding signal,[1],"1.26 fold enrichment (6-mer frequency, TF over GST control)"
same,binding signal,[2],"1.28 fold enrichment (6-mer frequency, TF over GST control)"
same,binding signal,[3],"1.04 fold enrichment (6-mer frequency, TF over GST control)"
same,binding signal,[4],"1.47 fold enrichment (6-mer frequency, TF over GST control)"
same,binding signal,[5],"1.36 fold enrichment (6-mer frequency, TF over GST control)"
same,binding signal,[6],"1.23 fold enrichment (6-mer frequency, TF over GST control)"
same,binding signal,[7],"1.29 fold enrichment (6-mer frequency, TF over GST control)"
same,binding signal,[8],"1.3 fold enrichment (6-mer frequency, TF over GST control)"
same,binding signal,[9],"1.08 fold enrichment (6-mer frequency, TF over GST control)"
same,binding signal,[10],"1.26 fold enrichment (6-mer frequency, TF over GST control)"
same,binding signal,[11],"1.29 fold enrichment (6-mer frequency, TF over GST control)"
same,binding signal,[12],"1.32 fold enrichment (6-mer frequency, TF over GST control)"
same,binding signal,[13],"1.38 fold enrichment (6-mer frequency, TF over GST control)"
same,binding signal,[14],"1.29 fold enrichment (6-mer frequency, TF over GST control)"
same,binding signal,[15],"1.23 fold enrichment (6-mer frequency, TF over GST control)"
same,binding signal,[16],"1.29 fold enrichment (6-mer frequency, TF over GST control)"
same,binding signal,[17],"1.28 fold enrichment (6-mer frequency, TF over GST control)"
same,binding signal,[18],"1.21 fold enrichment (6-mer frequency, TF over GST control)"

# From paper PMC7862700, “An all-to-all approach to the identification of sequence-specific readers for epigenetic DNA modifications on cytosine”
